Screening data from PubChem BioAssay.
Only some compounds are listed: those with a hit (about 3.6% of all), similar ones and a draw of the others.
NRP1-CendR mod: modulators of CendR peptide binding to NRP-1, primary screen, biochemical, fluorescence polarization, uHTS; Neuropilin-1 (Homo sapiens), O14786; FAM-RPARPAR peptide binding to NRP-1; inhibition, % at 25 µM; 360,000 tested, 0.85% active;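 active = inhibition or corrected inhibition above about 18%, plus a signal ratio from 0.5 to 1.5, limit read from the data, passing the limit was not always enough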
Myeloid diff MLP: induction of myeloid progenitor differentiation, primary screen, cell-based, flow cytometry, MLPCN library. ER-HoxA9 myeloid progenitors, lysozyme-GFP differentiation. calls only at 10 µM. 360,000 tested, 1% active;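 active = normalized GFP-positive differentiation at or above the plate's own cutoff, the solvent-only control mean plus 3 SD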;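 also: cells exposed to compound for four days before flow analysis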
NadD inh: inhibitors of S. aureus NadD, primary screen, biochemical, colorimetric, uHTS; Nicotinate-nucleotide adenylyltransferase NadD (Staphylococcus aureus N315); purified NadD enzyme, colorimetric absorbance read-out; inhibition, % at 20 µM; 360,000 tested, 0.78% active; AID 602399, 2012; in the data active = inhibition above about 26%
CRFBP-R2 block: antagonists of CRF-BP/CRF-R2 complex, primary screen, cell-based, HEK293, calcium dye fluorescence, uHTS. CRF-induced calcium fluorescence. 350,000 tested, 0.59% active. inhibition, % at 11.8 µM;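 active = inhibition of the ligand-induced calcium signal above about 50% at the single tested concentration, limit read from the data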
FAS TE block: FAS thioesterase domain inhibitors, primary screen, biochemical, fluorescence intensity, uHTS; recombinant FAS-TE, OMFH fluorogenic substrate, fluorescence endpoint; 360,000 tested, 0.67% active; Fatty acid synthase (Homo sapiens), P49327; AID 602261, 2012; inhibition, % at 15 µM;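 active = compounds whose normalised, plate-corrected inhibition of enzyme fluorescence in the single-dose primary screen is 50% or more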
Large screens that a line does not name were inactive.

O=C(C(=O)N1CCC(c2ccccc2)CC1)c1ccc(F)c(F)c1	none (no result: NadD inh, CRFBP-R2 block, FAS TE block)
CSCCC(NS(=O)(=O)c1ccc2ccccc2c1)C(=O)OCC(=O)c1ccc(C(C)C)cc1 (stereo not drawn)	Myeloid diff MLP active
O=C(NCCc1c[nH]c2ccccc12)/C(=C\c1cccnc1)NC(=O)c1ccco1	none
CC(C)(C)OC(=O)N1CCC(NC(=O)c2[nH]cnc2C(=O)Nc2ccc(Cl)cc2)CC1	none
CCCn1ncc(CN2CCC(CO)(CC3CCCCO3)CC2)c1C (stereo not drawn)	none (no result: Myeloid diff MLP)
Cc1ccc(S(=O)(=O)/N=C2/NC(=O)/C(=C/c3ccccc3)S2)cc1	CRFBP-R2 block 115
CCCc1nc(SCC(=O)c2ccc(F)cc2)c2ccccc2n1	none
NNC(=O)c1cccc(COc2ccc(Br)cc2)c1	Myeloid diff MLP active
Cc1c(C(=O)Nc2cccc([N+](=O)[O-])c2)sc2ncn(CC(=O)N3CCOCC3)c(=O)c12	CRFBP-R2 block 87
O=C(Nc1ncc([N+](=O)[O-])s1)c1cccc([N+](=O)[O-])c1	CRFBP-R2 block 70
CC[C@@]12C(=O)N(c3cccc(Cl)c3)C(=O)N1[C@H](c1ccc(Br)cc1)[C@@H]1C(=O)N(C(C)(C)C)C(=O)[C@@H]12	FAS TE block 56
Cc1ccccc1-c1noc(-c2ccccc2C(=O)N2CCCC2)n1	NRP1-CendR mod 20.1
CCc1ccc(OCC(=O)N/N=C(\C)c2ccc(O)cc2O)cc1	Myeloid diff MLP active
Cc1noc(C)c1COC(=O)c1ccc(S(=O)(=O)N2CCCCC2)cc1	none
O=C(Cc1cccs1)N[C@@H]1c2ccccc2CC[C@@H]1OCc1ccccc1	none
CC(=O)N/C(=C\c1cccc([N+](=O)[O-])c1)C(=O)NC1CCCCC1	none
CC(=O)N1c2ccccc2N(Cc2ccc(C)cc2C)C(=O)C1(C)C	Myeloid diff MLP active
Oc1ccccc1-c1ccn[nH]1	NRP1-CendR mod 31.6
CCCCC(=O)Nc1ccc2c(c1)nc(CCN1CCN(C)CC1)n2C	none
CCC(=O)Nc1ccc(NC(=O)c2cccc3c(Br)cccc23)cc1	none
CCN(CC(=O)NCc1cccs1)C(=O)c1ccc(NS(=O)(=O)c2cccc([N+](=O)[O-])c2)cc1	none
COc1ccc(OCc2cccc(C(=O)NN)c2)cc1	Myeloid diff MLP active
CC(C)CC1Nc2ccc(C(=O)NCCCN3CCCCC3C)cc2NC1=O (stereo not drawn)	none
O=C(NC1CCCC1)C(c1ccncc1)N(C(=O)c1csnn1)c1ccccc1F (stereo not drawn)	none
CC(=O)Oc1c(C)c(C)c2c(c1C)CC[C@@](C)(CCC[C@H](C)CCC[C@H](C)CCCC(C)C)O2	Myeloid diff MLP active
O=C(CNC(=O)C1COc2ccccc2O1)N/N=C/c1ccc(O)cc1O (stereo not drawn)	none
COc1ccc(CN(C)C(=O)Cc2ccc(S(=O)(=O)N3CCOCC3)s2)cc1OC	none
CN(Cc1cnn(C)c1)C(=O)c1cc2ccccc2oc1=O	NRP1-CendR mod 52.2
Cc1csc(-c2cnn(-c3ccccc3)c2NC(=O)c2ccc(C(F)(F)F)cc2)n1	none
Nc1ccc2ncccc2c1N	Myeloid diff MLP active
CC(C)(C)C(=O)NNc1nc(-c2ccccc2)c2cc(Br)ccc2n1	none
Cc1cc(C)cc(NC(=O)c2ccc(CSc3nnnn3C)cc2)c1	NRP1-CendR mod 28
COC(=O)c1ccc(CNC(=O)CN2C(=O)NC(Cc3ccccc3)(c3ccccc3)C2=O)cc1 (stereo not drawn)	none
COCCn1c(Cc2ccccc2)nnc1SCC(=O)NC1CC1	NRP1-CendR mod 25
Cc1[nH]c2c(C)cccc2c1CCNC(=O)c1ccc2c(c1[N+](=O)[O-])C(=O)c1ccccc1C2=O	NadD inh 35
COc1cc(NS(=O)(=O)c2ccc(NC(=O)/C(=C\c3ccccc3OC)NC(=O)c3ccccc3)cc2)nc(OC)n1	NadD inh 31
CC(C)c1ccccc1OCC(=O)NCC(c1cccs1)N1CCOCC1 (stereo not drawn)	none
CCCCNC(=O)CC1Nc2ccccc2NC1=O (stereo not drawn)	none
Nc1ccc2c(c1)Nc1ccccc1CC2	Myeloid diff MLP active
CCn1cc(-c2ccnc3cc(C(=O)O)nn23)c(C)n1	NRP1-CendR mod 32
O=c1oc2c(-c3cccc(F)c3)cc(O)cc2s1	NRP1-CendR mod 33
Cc1ccccc1NC(=S)NC(=O)COc1ccccc1C	NRP1-CendR mod 22
CC1CCN(S(=O)(=O)c2nnc(NC(=O)c3cccc(Cl)c3)s2)CC1	CRFBP-R2 block 59.5
O=C(CSc1cccc[n+]1[O-])Nc1cc(S(=O)(=O)N2CCOCC2)ccc1N1CCOCC1	NRP1-CendR mod 28
O=C(O)COc1ccccc1/C=N/Nc1ccc(S(=O)(=O)Nc2ccc(Cl)cc2)cc1[N+](=O)[O-]	none
Cc1ccnc(N(C(=O)Nc2ccccc2)C2=NCC(C)(C)S2)c1	none
CCCOc1ccc(N2C(=O)CC(N(CCc3ccc(OC)cc3)C(=O)c3ccccc3)C2=O)cc1 (stereo not drawn)	none
O=C1NC[C@@H](CCCCN2C[C@H](Cc3ccc(O)cc3)N(CCc3ccccc3)C(=O)C2=O)N(CCc2ccccc2)C1=O	none (no result: CRFBP-R2 block)
C/C(=N\NC(=O)c1ccc(F)cc1)c1ccc(NC(=O)Cc2ccccc2)cc1	none (no result: Myeloid diff MLP)
CCOc1ccc(N2C(=O)CC(N3CCN(c4ccc(Cl)cc4)CC3)C2=O)cc1 (stereo not drawn)	NRP1-CendR mod 21.9
Cc1cc(NC(=O)CSc2nc(=O)n(CCCN(C)C)c3c2CCCC3)no1	none
O=c1cc(CSc2n[nH]c(-c3ccncc3)n2)nc2sccn12	NRP1-CendR mod 24
CCCCOc1ccc(/C=C(\C#N)C(=O)NC2CC2)cc1	none
CCN(Cc1ccncc1)C(=O)c1cc(COc2ccc(F)cc2F)on1	NRP1-CendR mod 43.3
CC(Oc1ccc(-c2ccccc2)c(F)c1)c1ccn(S(=O)(=O)c2ccc(Cl)cc2)n1 (stereo not drawn)	none
CCNC(=O)C1(C)CCCN(C(=O)c2nc(C)oc2C)C1 (stereo not drawn)	NRP1-CendR mod 24 (no result: CRFBP-R2 block)
CC1CCC(NC(=O)c2nc(Cn3ccc([N+](=O)[O-])n3)no2)CC1 (stereo not drawn)	none
CC1(C)O[C@H]2CC(=O)OC[C@]23[C@H]2CC[C@@]4(C)[C@H](c5ccoc5)OC(=O)[C@H]5O[C@]54[C@]2(C)[C@@H](O)C[C@@H]13	none
COc1ccc(N(CC(=O)Nc2nc3ccc(C)cc3s2)S(=O)(=O)c2c(C)nn(C)c2C)cc1	Myeloid diff MLP active
COc1ccc(N2CCN(C(=O)COC(=O)CNC(=O)c3ccccc3)CC2)cc1	none
CN(C)CC(C)(C)CNS(=O)(=O)c1ccc(OC(F)(F)F)cc1	none (no result: Myeloid diff MLP)
O=c1[nH][nH]c2c1C(c1ccc(F)cc1)OC(CCc1ccccc1)C2 (stereo not drawn)	none (no result: CRFBP-R2 block)
CCc1c(C)nc(N2CCN(c3ccccc3F)CC2)[nH]c1=O	none
O=C(NCCc1ccc(O)cc1)c1ccc(Cl)cc1	NRP1-CendR mod 24 (no result: Myeloid diff MLP)
